Several values for one entry are separate records, joined by “and”; a condition that tells them apart may be missing. Equal values may be shown once. The panel holds about 79,000 compounds, 15% with a hit somewhere; the sample as a whole holds those more often. Values without a mark were called inactive. Activity calls are given as the source filed them. Cut-off read from the data, not from the text of the source: active = growth inhibition above about 70%; inactive = the rest.

The nature of assay [1]: NCI Yeast Anticancer Drug Screen. Data for the rad50 strain (AID 155).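 Note: 0% = growth of vehicle-only cultures of the same strain.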 The following applies: S. cerevisiae rad50 strain growth inhibition, hits give high values; at 50.0 µM unless noted. In outline:
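Growth of the mutant yeast was measured after compound exposure and referenced to vehicle-treated cultures.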

The nature of assay [2]: NCI Yeast Anticancer Drug Screen. Data for the mec2-1 strain (AID 157). The following applies: S. cerevisiae mec2-1 strain, hits give high values; at 50.0 µM unless noted. The gist of the method:
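mec2-1 yeast strain, carrying an alteration in DNA damage repair or cell cycle control, was exposed to compounds; growth inhibition was measured relative to vehicle-treated controls.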

The nature of assay [3]: NCI Yeast Anticancer Drug Screen. Data for the sgs1 mgt1 strain (AID 161).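 Note: 0% = growth of cultures given vehicle only.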 The following applies: S. cerevisiae sgs1 mgt1 strain, hits give high values; at 50.0 µM unless noted. In outline:
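Yeast cells carrying a defined DNA-repair defect were exposed to test compounds. Growth inhibition was measured relative to vehicle-treated controls.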

A short description of assay [4]: NCI Yeast Anticancer Drug Screen. Data for the cln2 rad14 strain (AID 165).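 Note: 0% = growth equal to vehicle treated cultures.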 The following applies: S. cerevisiae cln2 rad14 strain, hits give high values; at 50.0 µM unless noted. The gist of the method: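 Yeast carrying cln2 and rad14 alterations (cell cycle control and DNA damage repair) were exposed to compounds. Growth inhibition was measured against vehicle-treated controls.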

Assay [5] in a line: NCI Yeast Anticancer Drug Screen. Data for the bub3 strain (AID 167). The following applies: S. cerevisiae bub3 mutant strain, hits give high values; at 50.0 µM unless noted. The gist of the method: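 Whole-cell yeast assay. The mutant strain was incubated with compounds, and growth inhibition was determined by comparison with vehicle-treated cells.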
A short description of assay [6]: NCI Yeast Anticancer Drug Screen. Data for the mlh1 rad18 strain (AID 175). The following applies: S. cerevisiae mlh1 rad18 strain growth inhibition, hits give high values; at 50.0 µM unless noted. In outline: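 Growth inhibition of the yeast strain was measured after compound exposure and expressed relative to vehicle-treated controls. The strain carries defined defects in DNA damage repair.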

Consider `C=CCC(Cc1ccccc1)C(N)=O` (configuration not stated), for which the growth inhibition in assay [1] is -21.1%; in assay [2], -51.7%; in assay [3], -14.5%; in assay [4], 10.6%; in assay [5], -22.2%; in assay [6], 14.4%.
For the compound `CC(C)=CC1(C)/C(=N\O)C(C)(CC(C)C)C(=O)N1O` (configuration not stated), the growth inhibition in assay [1] was -7.15%; in assay [2], -15.2%; in assay [3] it was -11.8%; in assay [4], -2.2%; in assay [5], -5.65%; in assay [6] it was -19.4%.
Consider `CC(C)Cc1c(C#N)c(C#N)c(N)n1Cc1ccccc1`, for which the growth inhibition in assay [1] was 3.05%; in assay [2], 11.4%; in assay [3] it was -29%; in assay [4], -12%; in assay [5], -22.1%; in assay [6], -36.4%.
For `CC(C)N(C(=O)c1ccc(C(=O)N(c2ccccc2)C(C)C)cc1)c1ccccc1`, the growth inhibition in assay [1] was -40.5%; in assay [2], -7.45%; in assay [3], -1.25%; in assay [4], 36%; in assay [5], -3.45%; in assay [6], 14.4%.
In the case of `NC(=O)CCCCCCCCC(N)=O`, the growth inhibition in assay [1] was 10.7%; in assay [2], 4.95%; in assay [3], 9.65%; in assay [4], -4.75%; in assay [5] it was -1.4%; in assay [6], 31.1%.
As for `COc1nc(NC2OC(CO)C(O)C(O)C2O)c(I)c(=O)[nH]1` (configuration not stated), the growth inhibition in assay [1] is 5.3%; in assay [2], -3.4%; in assay [3] it was 2%; in assay [4], -6.25%; in assay [5], -4.75%; in assay [6], 21.8%.
`O/N=C1\c2ccccc2-c2cccc(Br)c21`: the growth inhibition in assay [1] was 0.25%; in assay [2], 2.9%; in assay [3], 4.55%; in assay [4] it was -40.6%; in assay [5], -9.6%; in assay [6], 5.45%.
On to `COc1ccccc1/C=C1\SC(=S)NC1=O`, for which the growth inhibition in assay [1] is -44.6%; in assay [2], -36.9%; in assay [3] it was -38.2%; in assay [4] it was -14.6%; in assay [5], -17.8%; in assay [6] it was -40.1%.
`C#CCOC(=O)c1ccccc1`: the growth inhibition is 1.15% in assay [1]; -5.15% in assay [2]; 0.6% in assay [3]; -24.2% in assay [4]; 3.5% in assay [5]; 0% in assay [6].
As to `COc1ccc(Cl)cc1N`, the growth inhibition is -14.3% and 17.1% in assay [1]; -15.6% and -4% in assay [2]; -12.7% and -2.8% in assay [3]; 8.35% and 22.1% in assay [4]; 3.25% and -3.2% in assay [5]; -7.55% and 16.1% in assay [6].
`CC(C)(C)c1cc2c(O)c3cccc4c(=O)c5cccc6c5-c(c34)c2c(c1)c6=O`: the growth inhibition is 33.9% in assay [1]; 15.1% in assay [2]; -26.8% in assay [3]; 7.2% in assay [4]; 4.8% in assay [5]; -11.2% in assay [6].
With `N#CC(NNC(=O)Cc1ccccc1)c1ccc(O)cc1` (configuration not stated), the growth inhibition in assay [1] is -18.1%; in assay [2] it was -22.6%; in assay [3], -37.1%; in assay [4], -7.05%; in assay [5], -25.6%; in assay [6] it was -32.5%.
Regarding `CSc1nc(SC)c2ncn(C3CC(Oc4ccc(C)cc4)C(COc4ccc(C)cc4)O3)c2n1` (configuration not stated), the growth inhibition in assay [1] is 15.8%; in assay [2], -5.75%; in assay [3], 17.1%; in assay [4], 10.3%; in assay [5] it was 8.45%; in assay [6], -18.2%.
For `O=C(Nc1ccc(S(=O)(=O)Nc2nccs2)cc1)c1ccncc1`, the growth inhibition is -0.05% in assay [1]; -11.3% in assay [2]; 22.3% in assay [3]; 19.1% in assay [4]; 28.3% in assay [5]; 12% in assay [6].
As to `O=C1c2ccccc2C(=O)c2c1ccc1c3ccccc3n(-c3ccccc3)c21`, the growth inhibition in assay [1] was 7.4%; in assay [2], 4.2%; in assay [3] it was 18.4%; in assay [4] it was -5.2%; in assay [5], 6.65%; in assay [6] it was 15.7%.
Consider `COc1ccc(-c2cc(=O)c3c(O)c(O)c(OC)cc3o2)cc1O`, for which the growth inhibition is -5.15% in assay [1]; -28.6% in assay [2]; -55.9% in assay [3]; -8.4% in assay [4]; -2.6% in assay [5]; -18.3% in assay [6].
For the compound `CCN(CC)c1nc(Cl)nc(Nc2ccc3cc(-c4ccccc4)c(=O)oc3c2)n1`, the growth inhibition was -9.15% in assay [1]; -24.9% in assay [2]; -8.1% in assay [3]; 8.05% in assay [4]; -12.7% in assay [5]; -7.25% in assay [6].
In the case of `CCCCOC(=O)/C=C/C(=O)OCCCC`, the growth inhibition in assay [1] is -34.6%; in assay [2], 9.6%; in assay [3], 8.85%; in assay [4], 4%; in assay [5], -0.45%; in assay [6], 43.9%.
On to `CCOC(CN)(OCC)c1ccncc1`, for which the growth inhibition was 10.9% in assay [1]; 14.2% in assay [2]; 8.65% in assay [3]; -27.1% in assay [4]; 11.2% in assay [5]; -0.05% in assay [6].
Take `CCCC1([N+]2(C)CCCC2)CS(=O)C1CC` (configuration not stated): the growth inhibition in assay [1] was -3.8%; in assay [2] it was 8.45%; in assay [3], -3%; in assay [4] it was -4.8%; in assay [5] it was 5.8%; in assay [6], -13.3%.
As to `Cc1ccc(S(=O)(=O)OC2C(OCc3ccccc3)OC(CO)C2O)cc1` (configuration not stated), the growth inhibition is -6% in assay [1]; 6.65% in assay [2]; -9.2% in assay [3]; 15.3% in assay [4]; -0.6% in assay [5]; -9.15% in assay [6].
Consider `Cc1ccc(NC(=O)c2ccc(OP(=O)(O)Nc3ccc(C)cc3)cc2)cc1`, for which the growth inhibition in assay [1] is -22.6%; in assay [2], -21.8%; in assay [3], -8.05%; in assay [4], -3.15%; in assay [5] it was -5.2%; in assay [6], -4.1%.
`CCC(C)C(O)C(C)C` (configuration not stated): the growth inhibition was 11.3% in assay [1]; -18.1% in assay [2]; -15.6% in assay [3]; 13.6% in assay [4]; -4.6% in assay [5]; 21.8% in assay [6].
As for `CCOC(=O)C1(Cc2ccccc2)Cc2cc3c(cc2C1)CCC3`, the growth inhibition in assay [1] was -23.1%; in assay [2] it was -50.5%; in assay [3] it was -23.7%; in assay [4], -3.5%; in assay [5] it was 2.6%; in assay [6] it was -2.5%.
For `Cc1cccc(-c2cc3ccccc3c(Cl)n2)n1`, the growth inhibition was -4% in assay [1]; -23.1% in assay [2]; 10.8% in assay [3]; -0.6% in assay [4]; 7.6% in assay [5]; 7.7% in assay [6].
On to `CCCOc1cc2c(cc1C(C)c1ccc(OC)c(C)c1)OCO2` (configuration not stated), for which the growth inhibition in assay [1] was -3.55%; in assay [2] it was 3.45%; in assay [3], -6%; in assay [4], -87.7%; in assay [5], 4.55%; in assay [6], 4.15%.
With `O=CNNc1nn2cnnc2c2ccccc12`, the growth inhibition was -1% in assay [1]; 9.95% in assay [2]; -6.55% in assay [3]; 11.9% in assay [4]; -16.6% in assay [5]; 9.6% in assay [6].
For the compound `CC(=O)OCC1OC(n2c(-c3ccc(C)cc3)cc(-c3ccco3)c(C#N)c2=O)C(OC(C)=O)C(OC(C)=O)C1OC(C)=O` (configuration not stated), the growth inhibition in assay [1] is 10.6% and -5.75%; in assay [2] it was 10.6% and -5.75%; in assay [3], 20.6% and 4.95%; in assay [4] it was 13.5% and -16.8%; in assay [5] it was 27.4% and -4.4%; in assay [6] it was 14.4% and 9.7%.
In the case of `CC(C)(C)N=NNc1cn(C2OC(CO)C(O)C2O)c(=O)[nH]c1=O` (configuration not stated), the growth inhibition in assay [1] is -16.3%; in assay [2] it was -17.6%; in assay [3], -16.9%; in assay [4] it was 9.5%; in assay [5], -6.2%; in assay [6], -15.7%.
`Cc1cc[nH]c(=O)c1[N+](=O)[O-]`: the growth inhibition in assay [1] is -12.3%; in assay [2], -10.8%; in assay [3], -2.85%; in assay [4] it was -25.7%; in assay [5] it was -9.65%; in assay [6], 2.65%.
For `COc1ccc(N2C(=O)c3c(c4[nH]c5ccc(OC)cc5c4c4ccc(C(C)(C)C)cc34)C2=O)cc1`, the growth inhibition was -8.85% in assay [1]; -7.95% in assay [2]; 4.4% in assay [3]; 7.2% in assay [4]; -2.95% in assay [5]; 26.6% in assay [6].
Regarding `Cc1ccc(N[P+](c2ccccc2)(c2ccccc2)c2ccccc2)cc1.[Cl][Fe]([Cl])([Cl])[Cl]`, the growth inhibition is 44.1% in assay [1]; 3% in assay [2]; 22.9% in assay [3]; -8.4% in assay [4]; 11.7% in assay [5]; 12.6% in assay [6].
Regarding `CC(=O)c1cccc(NC(=O)Oc2ccc(-c3ccccc3)cc2Cl)c1`, the growth inhibition in assay [1] was 99.2% (active); in assay [2], 99.6% (active); in assay [3], 99.5% (active); in assay [4], 98.8% (active); in assay [5] it was 99.5% (active); in assay [6], 99.3% (active).
For the compound `N#C/C(=C\c1cccc2ccccc12)c1ccc(Cl)cc1`, the growth inhibition in assay [1] is -11.8%; in assay [2], -12.9%; in assay [3] it was -6.65%; in assay [4], -13.7%; in assay [5], -2.6%; in assay [6], -1.85%.
Take `Cc1cccc(C(=O)NNC(=O)C(=O)NNC(=O)c2cccc(C)c2)c1`: the growth inhibition was 3.6% in assay [1]; 43.6% in assay [2]; -3.1% in assay [3]; -0.05% in assay [4]; 24.6% in assay [5]; 26.9% in assay [6].
In the case of `COC(=O)[C@H]1C2CC[C@@H]3C45C[C@@H](c6ccoc6)O[C@@H]4O[C@@H](O2)C31CCC5C` (some centres not stated), the growth inhibition was 14.5% in assay [1]; -18.4% in assay [2]; 6.35% in assay [3]; 5% in assay [4]; -30.1% in assay [5]; 14.9% in assay [6].
For the compound `CCN(CC)c1ccc2cc(C(=O)Nc3ccccc3)c(=N)oc2c1`, the growth inhibition was 15.5% in assay [1]; 5.45% in assay [2]; 1.8% in assay [3]; 13.7% in assay [4]; -20.2% in assay [5]; -39.1% in assay [6].

(Values after PubChem BioAssay (NCI).)
